# Unmarked numbers belong to inactive results. Records with an inconclusive call do not appear. The source made the active and inactive calls.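 The calls were made as follows, unless noted: active = compounds whose dose series gives a full or clear partial fitted curve of increased nuclear translocation; inconclusive = weak partial curve or effect only at the top dose; inactive = no dose-dependent translocation response.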
# Columns and labels:
# [1] = Stat Signaling Pathway (AID 446; active = well fitted curve in either direction with a large enough effect, not every such curve was filed as active;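 also: ME-180 cervical cancer cells given 40 pM IL-6 alongside compound; SIE-controlled beta-lactamase reporter measured as 460/530 nm FRET emission ratio; % is scaled to controls: 0 for no effect and ±100 for the full control effect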); conditions: ME-180 SIE beta-lactamase reporter, IL-6 stimulated, 5 h; at 17.2 µM (top of the series) unless noted
# Method in brief: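 ME-180 cells carrying a SIE-driven beta-lactamase reporter are stimulated with 40 pM IL-6 for 5 h at 37C in the presence of compound. The 460/530 nm FRET substrate ratio is read after 2.5 h at RT. Data are normalised to 300 pM IL-6 and to 125 nM JAK inhibitor controls.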
# [2] = molecular target: Glucocorticoid receptor (Homo sapiens) (UniProt P04150); assay: GR-GFP Redistribution (AID 450); conditions: U2OS GR-GFP nuclear translocation, laser cytometry, 2 h; series mostly up to 20.6 µM; also: potency is read from the fitted curve at half-maximal effect
# Glucocorticoid receptor (Homo sapiens), sequence (P04150 whole entry, looked up): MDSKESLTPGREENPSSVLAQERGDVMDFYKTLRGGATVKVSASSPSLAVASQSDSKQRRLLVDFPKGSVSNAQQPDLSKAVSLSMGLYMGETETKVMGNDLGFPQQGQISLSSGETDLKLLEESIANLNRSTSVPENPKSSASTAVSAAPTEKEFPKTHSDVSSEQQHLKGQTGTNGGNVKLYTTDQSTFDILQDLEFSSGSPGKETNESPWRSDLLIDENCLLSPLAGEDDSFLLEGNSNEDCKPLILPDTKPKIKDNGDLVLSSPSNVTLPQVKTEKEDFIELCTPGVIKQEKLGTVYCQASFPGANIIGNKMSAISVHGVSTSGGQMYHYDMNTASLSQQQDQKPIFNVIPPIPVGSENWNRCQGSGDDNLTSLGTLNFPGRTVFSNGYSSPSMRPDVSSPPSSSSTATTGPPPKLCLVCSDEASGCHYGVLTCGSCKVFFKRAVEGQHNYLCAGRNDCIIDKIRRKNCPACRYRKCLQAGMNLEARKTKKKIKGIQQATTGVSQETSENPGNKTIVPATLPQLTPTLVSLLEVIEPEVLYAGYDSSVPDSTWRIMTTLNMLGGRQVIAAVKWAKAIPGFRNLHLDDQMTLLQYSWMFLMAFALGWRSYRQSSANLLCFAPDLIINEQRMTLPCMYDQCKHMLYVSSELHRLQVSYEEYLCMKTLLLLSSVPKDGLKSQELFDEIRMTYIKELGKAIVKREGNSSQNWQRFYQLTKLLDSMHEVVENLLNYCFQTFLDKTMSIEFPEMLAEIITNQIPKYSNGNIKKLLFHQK
SMILES,"activity, negative = inhibition [1]",Potency [2] [µM]
COc1cccc(-c2nc(N3CCCCC3C)c3ccccc3n2)c1O (configuration not stated),-21.7%,> 20.6
CCOC(=O)c1c2c(c(=S)n(-c3ccccc3)c1N)CCC2,-15.9%,> 20.6
CCc1[nH]nc2c1C(c1ccc(Br)s1)C(C#N)=C(N)O2 (configuration not stated),-17.3%,> 20.6
CN1Cc2c(N3CCOCC3)nc(SCc3ccccc3)c(C#N)c2CC1(C)C,-1.83%,> 20.6
COc1cccc(-c2nc(N3CCN(Cc4ccccc4)CC3)c3ccccc3n2)c1O,9.62%,> 20.6
Cn1c(OCc2cccnc2)nc2c1c(=O)n(Cc1ccc(Br)cc1)c(=O)n2C,-27.6%,> 20.6
CCOC(=O)c1[nH]c2cc3c(cc2c1NC(=O)CN1CCCCC1C)OCO3 (configuration not stated),-10.3%,> 20.6
Cc1ccccc1-n1c(=O)/c(=C\c2ccco2)s/c1=C(/C#N)C(=O)Nc1ccccc1,-25.9%,> 20.6
N#CC1=C(N)NC(SCc2ccc(F)cc2)=C(C#N)C12CCCCC2,-24.1%,> 20.6
CCCc1nn(C)c2c1C(c1cccnc1)C(C#N)=C(N)O2 (configuration not stated),4.95%,> 20.6
N#Cc1nc(-c2ccc(Cl)cc2)oc1N1CCCCC1,2.4%,> 20.6
COc1ccc(C(=O)CCN2CCCCCC2)cc1,-28.1%,> 20.6
Cc1cc(NCCNC2=CC(=O)CCC2)nc2ccccc12,4.57%,> 20.6
C=CCc1cccc(CNc2nc3ccccc3n2C(C)C)c1O,-22.2%,> 20.6
COc1cccc(-c2nnc3sc(C4CCCCC4)nn23)c1,-91.1% (active),> 20.6
CCOC(=O)N1CCN(c2ncnc3c2[nH]c2ccc(OC)cc23)CC1,-22.9%,> 20.6

# Reference: PubChem BioAssay (NCATS)
